# Screening data from PubChem BioAssay.
# Vif inh: HIV Vif inhibition | HEK293T cells, Vif self-association by quenched fluorescence, imaging, 24 h | inhibition, % at 7.49 µM | 0.35% of 340,000 active | AID 602346; in the data active means inhibition above about 50%, passing the limit was not always enough; inconclusive means no clear call, values can overlap the other calls; inactive means below about 31%
# PDI inh: blocks human protein disulfide isomerase activity. P07237. PDI insulin aggregation turbidity, A650, 90 min. inhibition, % at 10 µM. 0.052% of 350,000 active. AID 588391;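 active means mean inhibition across replicates of 30% or more, whatever share of single replicates reach that level; inconclusive means mean inhibition below 30% while every single replicate reaches 30%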
# Target sequence (P07237 whole entry, looked up): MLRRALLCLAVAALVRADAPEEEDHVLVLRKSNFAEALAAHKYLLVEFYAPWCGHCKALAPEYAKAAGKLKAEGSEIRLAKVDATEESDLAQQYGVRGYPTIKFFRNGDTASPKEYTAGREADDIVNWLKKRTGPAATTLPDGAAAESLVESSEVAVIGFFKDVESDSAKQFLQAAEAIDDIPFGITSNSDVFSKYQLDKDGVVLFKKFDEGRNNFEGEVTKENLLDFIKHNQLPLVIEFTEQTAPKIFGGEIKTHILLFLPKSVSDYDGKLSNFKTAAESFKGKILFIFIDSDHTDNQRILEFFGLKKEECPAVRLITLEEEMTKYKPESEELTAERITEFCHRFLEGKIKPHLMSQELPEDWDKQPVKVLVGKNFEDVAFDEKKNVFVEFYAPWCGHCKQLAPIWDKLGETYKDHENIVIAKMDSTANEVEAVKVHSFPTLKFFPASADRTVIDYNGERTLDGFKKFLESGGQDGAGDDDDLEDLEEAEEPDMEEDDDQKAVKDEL
# PvdQ inh: blocks Pseudomonas aeruginosa PvdQ acylase activity; purified PvdQ acylase, fluorescence plate reader; 0.063% of 340,000 active; inhibition, % at 10 µM; AID 488965; in the data active means inhibition above about 30%, passing the limit was not always enough; inconclusive means no clear call, values can overlap the other calls;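 further: 0% = vehicle neutral wells and 100% = reference inhibitor wells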
# AI-2 QS modul: modulators of Vibrio harveyi AI-2 quorum sensing system; 0.4% of 300,000 active; activity change, % at 7.5 µM; Vibrio harveyi JMH597 AI-2 luminescence/OD600 ratio, 9 h; active compounds read low; strain lacks LuxN and CqsS sensors; 0 = neutral-control median; in the data active means activity change below about -75%, passing the limit was not always enough; inconclusive means no clear call, values can overlap the other calls;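 further: luminescence divided by OD600 gain over 9 h not by final OD600 alone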
# ERp5 inh: inhibitors of human ERp5; Q15084; ERp5 insulin aggregation, absorbance 650 nm, 90 min; inhibition, % at 9.99 µM; 0.05% of 350,000 active;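 active means mean replicate inhibition above about 25%, with every replicate also reaching it, limit read from the data, passing the limit was not always enough; inconclusive means only one of those two criteria met; inactive means neither criterion met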
# * marks the source's active call; other numbers are inactive results; ? = inconclusive; nt = no result shown. Most compounds without a hit are left out; they make up all but 0.64% or so of the library.
SMILES,Vif inh,PDI inh,PvdQ inh,AI-2 QS modul,ERp5 inh
CC(=O)N(C)C[C@H]1Oc2cc(C#CC(C)C)ccc2S(=O)(=O)N([C@H](C)CO)C[C@@H]1C,nt,nt,nt,nt,1.7
CCn1c(SCC(=O)Nc2ccc3c(c2)c2ccccc2n3CC)nnc1-c1ccco1,0.8,55.6*,-3.4,11.4,nt
CC1(c2ccc(OC(F)F)cc2)NC(=O)N(CC(=O)Nc2ccccc2)C1=O (stereo not given),-4.7,-2.2,-16.3,-90.5*,2.7
CC1(C)c2[nH]c3ccccc3c2C[C@@H]2C(=O)N(Cc3ccccc3Cl)C(=O)N21,4.2,3.0,-1.1,-0.9,3.2
COc1ccc(N2CCN(C(=O)c3ccc(Br)o3)CC2)cc1,-2.9,-10.2,42.5*,3.2,-3.6
O=C(NCc1ccc2c(c1)OCO2)c1ccc2c(c1)OCO2,-7.5,-7.1,6.2,0.9,1.6
CC(=O)C1=C(O)C(=O)N(CCc2c[nH]c3ccccc23)C1c1ccc(O)cc1 (stereo not given),1.1,46.4*,-1.1,27.1,nt
O=C(CSc1nnnn1-c1ccc(O)cc1)c1cc2ccccc2o1,-19.9,5.3,-6.3,-77.0*,0.4
O=C(c1ccccc1)c1coc2c1C(=O)c1ccccc1C2=O,-4.3,0.6,0.3,17.2,-0.3
N#CC(c1ccc(Cl)cc1)c1cccc(Cl)n1 (stereo not given),13.3,-7.4,117.4*,11.2,-6.8
O=C(O)c1ccc(N/N=C/c2ccc(-c3cccc(Cl)c3)o2)cc1,-7.0,6.3,-12.8,-93.5*,0.2
O=C(NC1CCCC1)[C@@H]1[C@@H](CO)[C@@H]2Cn3c(ccc(-c4ccccc4)c3=O)[C@H]1N2,nt,nt,nt,nt,2.0
O=S1(=O)CCOC[C@H](c2ccccc2)N1Cc1cccc(Cl)c1,-4.2,-1.6,43.3*,18.8,-6.5
COc1ccccc1CNC(=O)C1CCC(CNS(=O)(=O)c2cccs2)CC1 (stereo not given),54.9*,4.7,-6.9,nt,3.0
N#CCN(N=Nc1ccccc1)c1ccccc1,-0.5,-5.7,74.8*,12.6,-1.3
COc1cc(C=C2CCCC(=Cc3ccc(OCC4CO4)c(OC)c3)C2=O)ccc1OCC1CO1 (stereo not given),61.9*,-3.4,nt,nt,-7.3
CC1CCN(S(=O)(=O)c2ccc(NC(=O)CN3C(=O)NC(C)(c4ccccc4)C3=O)cc2)CC1 (stereo not given),0.5,-4.9,-2.2,-78.6*,3.7
O=C(O)c1ccc(N/N=C/c2ccc(-c3cc(Cl)ccc3Cl)o2)cc1,-4.4,3.2,-9.6,-80.2*,-1.4
O=C(C[C@H]1CC[C@H]2[C@@H](COC[C@H](O)CN2Cc2cccc(C(F)(F)F)c2)O1)NCCc1ccccc1,nt,nt,nt,nt,-9.0
CCCNC(=O)C[C@@H]1C[C@H]2c3cc(NS(C)(=O)=O)ccc3O[C@H]2[C@@H](CO)O1,nt,nt,nt,nt,55.9*
CCc1ccc2[nH]c3nc(SCC(=O)NNC(=O)c4ccc(C(C)(C)C)cc4)nnc3c2c1,89.5*,-15.0,-11.5,48.4,nt
CC(C)NC(=O)N[C@@H]1CC[C@H](CCNS(=O)(=O)c2ccc(Cl)cc2)O[C@@H]1CO,nt,nt,nt,nt,-1.0
OCC1OC(n2cnc3c(NC4CCCCC4)ncnc32)C(O)C1O (stereo not given),40.7,nt,2.6,-6.2,-0.8
O=C(C[C@@H]1C=C[C@H](NS(=O)(=O)c2ccccc2)[C@H](CO)O1)N1CCC(Cc2ccccc2)CC1,nt,nt,nt,nt,-1.1
Cc1ncc(C(=O)O)c(C(=O)O)c1N,61.9*,-4.4,8.2,8.8,1.8
SMILES,Vif inh,PDI inh,PvdQ inh,AI-2 QS modul,ERp5 inh
COc1ccc2c3c(n(C)c2c1)[C@H](CO)N(C(=O)c1cnccn1)CC31CCN(C(=O)c2ccncc2)CC1,nt,nt,nt,nt,1.3
O=C(c1ccccc1F)N1C[C@@H]2[C@H](c3ccccc31)[C@@H](CO)N2C(=O)c1ccncc1,nt,nt,nt,nt,-10.0
CC(C)(C)C(=O)Nc1ccc(Sc2ccc([N+](=O)[O-])cc2)cc1,-6.0,4.1,4.6,-2.9,-7.8
Nc1ccc(-c2c3ccc(=O)cc-3oc3cc(O)ccc23)c(C(=O)O)c1,72.8*,16.8,9.9,nt,nt
C=CCOC(=O)C1=C[C@@H](c2ccc(Br)cc2)C[C@@H](OCCCCO)O1,51.3*,0.1,-0.2,-16.9,4.0
Cc1cc(NC(=O)CSc2nc3ccccc3c(=O)n2CCCC(=O)NCc2ccco2)n[nH]1,51.4*,-3.4,-9.4,18.0,nt
CN1c2ccc(-c3ccc(C#N)cc3)cc2[C@@H]2[C@@H](CCN2C(=O)Nc2cccc(F)c2)[C@@H]1CO,nt,nt,nt,nt,-0.2
COc1cccc(C(=O)Oc2ccc(/C=N/Nc3ccc(C(=O)O)cc3)cc2OC)c1,1.1,0.2,-1.3,40.7,-1.2
CN(C)C(=O)C[C@H]1C=C[C@H](NC(=O)NC2CCCCC2)[C@@H](CO)O1,nt,nt,nt,nt,-1.0
COc1ccc(OC)c(Nc2nc(C3CC3)nc3c2nnn3Cc2ccccc2)c1,5.8,0.3,2.4,8.9,nt
Oc1c(C=NCc2ccccc2)sc2ccccc12,-0.5,0.3,-3.2,-91.6*,2.5
CCCCNS(=O)(=O)c1ccc(NC(=O)Cc2ccc(OC)cc2)cc1,-2.8,-2.4,-7.2,-96.2*,-2.8
C=CCNc1ncnc2c1ncn2C1OC(CO)C(O)C1O (stereo not given),60.4*,-4.5,-6.3,16.4,nt
CN(C)S(=O)(=O)c1ccc(NC(=O)COC(=O)C2COc3ccccc3O2)cc1 (stereo not given),67.4*,3.3,8.7,-15.0,1.9
C[C@@H]1CCCCO[C@H](CN(C)S(=O)(=O)c2cccs2)[C@H](C)CN([C@@H](C)CO)C(=O)c2cc(NS(=O)(=O)c3ccc(F)cc3)ccc2O1,nt,nt,nt,nt,3.2
Cc1noc(C)c1NC(=O)N(C)C[C@H]1Oc2c(NS(=O)(=O)c3ccc(Cl)cc3)cccc2C(=O)N([C@@H](C)CO)C[C@@H]1C,nt,nt,nt,nt,25.0*
NCC[C@H]1CC[C@@H](NC(=O)C2CC2)[C@H](CO)O1,nt,nt,nt,nt,3.8
Cc1cc(C(=O)N/N=C/c2c(C)nn(-c3ccccc3)c2Cl)n[nH]1,71.0*,9.3,nt,22.3,7.7
Cc1nnc(NC(=O)CSc2ccc(-c3ccco3)nn2)s1,-2.3,-0.2,-12.6,-38.6,-5.2
CN1c2ccc(-c3cccc(F)c3)cc2[C@@H]2[C@@H](CCN2C(=O)c2cccc(F)c2)[C@@H]1CO,nt,nt,nt,nt,-9.5
O=C(CCCCn1ccc(=O)[nH]c1=O)Nc1ccc(C(=O)O)c(O)c1,8.1,-2.3,-12.9,nt,0.2
CC1(Cc2cc(Cl)ccc2C(F)(F)F)C(=O)Nc2ccc(S(=O)(=O)NC3CCCCC3)cc21 (stereo not given),70.1*,1.5,nt,nt,0.3
O=C(C[C@@H]1CC[C@H]2[C@@H](COC[C@@H](O)CN2S(=O)(=O)c2ccc(Cl)cc2)O1)NCCN1CCCC1,nt,nt,nt,nt,-0.7
COc1ccccc1N1C(=O)c2cccc3c(N(C)CCO)ccc(c23)C1=O,80.1*,7.3,7.0,8.9,-2.0
CO[C@H]1CN(C)C(=O)c2ccc(NC(C)=O)cc2OC[C@@H](C)N(C(=O)Cc2cccnc2)C[C@H]1C,nt,nt,nt,nt,-3.5
CCC(=O)N1C[C@H](C)[C@H](OC)CN(C)C(=O)c2cc(NC(=O)COC)ccc2OC[C@H]1C,nt,nt,nt,nt,0.8
CO[C@@H]1CN(C)C(=O)c2ccc(NC(=O)C3CCC3)cc2OC[C@@H](C)N(Cc2ccccn2)C[C@H]1C,nt,nt,nt,nt,14.9
